Bioassay records: PubChem, National Center for Advancing Translational Sciences (NCATS)
GALC G270D act: galactocerebrosidase G270D activity enhancement, cell-based; Potency, µM (titrated, usually from 57.5 µM), actives largely listed as activators; AID 1159614; actives 0.1% (n = 45,000); 145M-Twi-hGALC-G270D cells, HMU-beta-Gal fluorescence, 48 h; also: nearly all actives have a fitted effect of over 65% in size
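qHTS, 1536-well; 145M-Twi-hGALC-G270D cells (WT line also made) in DMEM/F12 + 10% FBS; compound incubation on live cells; HMU-β-gal 0.1 mM final, pH 5.2, NaTC; carbonate stop; fluorescence increase = enhanced residual activity.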
GALK inh: GALK (human) enzyme inhibition. P51570. recombinant GALK, Kinase-Glo ATP luminescence, 1 h. Potency, µM (top dose mostly 57.5 µM), hits mostly inhibitors. 44,000 tested, under 10 active. AID 1347072
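Luminescent ATP-depletion readout (Kinase-Glo Plus, 10 min) after 1 h RT reaction of 5 nM GALK, 35 uM ATP, 100 uM galactose, pH 8.0 HEPES buffer. Decreased kinase activity scored as inhibition.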
NTMT1 inh: NTMT1 methyltransferase inhibition; NTMT1 MTase-Glo SAH luminescence, purified enzyme; AID 1645870; Potency, µM (series often up to 114 µM), most hits filed as inhibitors; Q9BV86; actives 2.5% (n = 59,000); also: nearly all actives have a fitted effect of over 65% in size
PTAP-TSG101 blk: TSG101-PTAP interaction inhibition, HIV-1 budding | Q99816 | Fluorescence polarization, FITC-PTAP peptide/Tsg101, 20 min | Potency, µM (highest dose often 115 µM), usual class: inhibitors | 44,000 tested, under 10 active | AID 1347069
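qHTS FP binding, 20 min r.t.: 10 uM Tsg101 domain + 50 nM FITC-PTAP peptide, pH 7.5 HEPES buffer with TCEP and EDTA.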
B2AR arrestin ag: beta-arrestin recruitment by human beta2-adrenergic receptor ligands; P07550; HTLA Tango cells, beta-arrestin recruitment, luciferase luminescence, 18 h; Potency, µM (titrated, usually from 46.1 µM), most hits filed as activators; 44,000 tested, under 10 active; AID 1347077
Target sequence (P07550 whole entry, looked up): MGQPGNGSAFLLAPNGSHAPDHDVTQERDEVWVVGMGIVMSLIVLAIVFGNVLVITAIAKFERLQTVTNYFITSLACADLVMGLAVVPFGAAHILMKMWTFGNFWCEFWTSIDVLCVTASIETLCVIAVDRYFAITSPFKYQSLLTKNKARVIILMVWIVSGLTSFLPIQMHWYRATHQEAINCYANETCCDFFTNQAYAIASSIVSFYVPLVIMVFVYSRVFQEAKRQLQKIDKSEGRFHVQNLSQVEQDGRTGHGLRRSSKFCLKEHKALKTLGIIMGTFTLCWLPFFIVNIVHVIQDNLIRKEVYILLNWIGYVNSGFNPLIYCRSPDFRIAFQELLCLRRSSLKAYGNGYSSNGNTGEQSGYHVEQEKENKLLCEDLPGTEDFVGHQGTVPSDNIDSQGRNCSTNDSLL
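First, Tango cells carrying beta2-AR and beta-arrestin fusions received compound up to 46 microM. After 18 hr at 37 degrees C, luciferase substrate was added for 15 minutes, then luminescence gave %Activity for curve fitting.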
FH mod: Identification of activators of human fumarate hydratase by quantitative high-throughput screening; Fumarate hydratase, mitochondrial (Homo sapiens), P07954; FH coupled MDH/diaphorase resazurin fluorescence, 15 min; Potency, µM (titrated, usually from 79.9 µM), actives largely listed as inhibitors; actives 0.22% (n = 54,000); also: the screen sought activators but most active calls are inhibition curves; nearly all actives have a fitted effect of over 45% in size
Each line names hits and unclear results; the compound was inactive in the other large screens; ! = not active in a repeat. This is one part of a sample in which hits are shown more often than they occur. Calls follow the shape of the dose curve; as a rule, active = well fitted curve in the direction sought with a large enough effect; inconclusive = small, poorly fitted or top-dose-only effect, or another doubt; inactive = no such curve, though single readings can be large; an effect the other way counts as inactive or inconclusive.

CCn1cc2nc(SCc3cccc(C(F)(F)F)c3)n(CCc3ccccc3)c(=O)c2n1	FH mod 32µM
COc1ccccc1CCNC(=O)C(=O)NCC(c1ccco1)S(=O)(=O)c1cccs1 (stereo unspecified)	none
CCn1cc2nc(SCC(=O)Nc3cccc(Cl)c3C)n(Cc3ccc(Cl)cc3)c(=O)c2n1	NTMT1 inh inconclusive, FH mod inconclusive
CC1=C(C(=O)Nc2ccon2)C2(CCCC2)N=C(Nc2nc3ccccc3o2)N1	none (no result: GALC G270D act, GALK inh, PTAP-TSG101 blk, B2AR arrestin ag, FH mod)
COc1ccc(N2CCN(C(=O)C3CCN(Cc4nc(-c5ccc(Cl)cc5)oc4C)CC3)CC2)cc1	NTMT1 inh 89µM
O=C(NCCCc1ccccc1)c1cccc(-c2cc(O)c3ncccc3c2)c1	none (no result: GALC G270D act, GALK inh, PTAP-TSG101 blk, B2AR arrestin ag)
Cc1c(-c2ccccc2)oc2c(C(=O)OCCN3CCCCC3)cccc2c1=O	NTMT1 inh inconclusive (no result: GALK inh, PTAP-TSG101 blk, B2AR arrestin ag)
O=S(=O)(c1cccc(Cl)c1)n1c(/C=C/c2ccccc2Cl)nc2ccccc21	NTMT1 inh 6.3µM
Cc1cc(O[C@@H](CCC(F)(F)F)c2ccc(C(=O)NCCC(=O)O)cc2)cc(C)c1-c1ccc(C(C)(C)C)cc1	NTMT1 inh 32µM (no result: GALC G270D act, GALK inh, PTAP-TSG101 blk, B2AR arrestin ag, FH mod)
CCn1c(=O)c2cc(C(=O)NCCCN(C)Cc3ccccc3)sc2c2ccccc21	NTMT1 inh inconclusive, FH mod inconclusive
C=C[C@@]1(C)C=C2C(=O)C(O)=C3[C@](C)(C(=O)O)CC[C@@H]4C[C@]34[C@]2(O)C(=O)C1	none (no result: GALC G270D act, GALK inh, PTAP-TSG101 blk, B2AR arrestin ag)
COc1cc(O)c2c(c1)C1=CC(O)C(O)CC1(C)OC2=O (stereo unspecified)	none (no result: GALC G270D act, GALK inh, PTAP-TSG101 blk, B2AR arrestin ag)
Cc1ccc(-c2cc(C(=O)NC3CCCCC3)c3ccccc3n2)cc1C	none (no result: GALC G270D act, GALK inh, PTAP-TSG101 blk, B2AR arrestin ag, FH mod)
Fc1ccc(CNc2nc(-c3ccccc3C(F)(F)F)nc3ccccc23)cc1	none (no result: GALC G270D act, GALK inh, PTAP-TSG101 blk, B2AR arrestin ag, FH mod)
Fc1cccc(CNc2ncnc3ccc(-c4cccc(Cl)c4)cc23)c1	none (no result: GALC G270D act, GALK inh, PTAP-TSG101 blk, B2AR arrestin ag, FH mod)
COc1ccccc1CCNC(=O)C(=O)NCC(c1ccco1)S(=O)(=O)c1ccc(C)cc1 (stereo unspecified)	GALC G270D act 7.9µM
C[C@H]1c2cccc(O)c2C(O)=C2C(=O)[C@]3(O)C(O)=C(C(N)=O)C(=O)[C@@H](N(C)C)[C@@H]3[C@@H](O)[C@@H]21	NTMT1 inh inconclusive (no result: GALK inh, PTAP-TSG101 blk, B2AR arrestin ag)
CN(C)C/C=C/C(=O)Nc1ccc(C(=O)Nc2cccc(Nc3ncc(Cl)c(-c4c[nH]c5ccccc45)n3)c2)cc1	NTMT1 inh 50µM! (no result: GALC G270D act, GALK inh, PTAP-TSG101 blk, B2AR arrestin ag)
O=C(O)CCc1nc2ccccc2[nH]1	NTMT1 inh inconclusive (no result: GALK inh, PTAP-TSG101 blk, B2AR arrestin ag)
COc1cc(CCc2cc(NC(=O)c3ccc(N4CC(C)NC(C)C4)cc3)n[nH]2)cc(OC)c1 (stereo unspecified)	none (no result: GALC G270D act, GALK inh, PTAP-TSG101 blk, B2AR arrestin ag)
CC(NC(=O)Cc1cc(F)cc(F)c1)C(=O)NC1C(=O)N(C)c2ccccc2-c2ccccc21 (stereo unspecified)	none (no result: GALC G270D act, GALK inh, PTAP-TSG101 blk, B2AR arrestin ag)
CN(CC(=O)N(Cc1ccc(C2CCCCC2)cc1)c1ccc(C(=O)O)c(O)c1)S(=O)(=O)c1c(F)c(F)c(F)c(F)c1F	NTMT1 inh 32µM (no result: GALC G270D act, GALK inh, PTAP-TSG101 blk, B2AR arrestin ag)
COc1cccc(CN(C)c2ccc([S+](=O)([O-])Nc3nccs3)cc2)c1O	none (no result: GALC G270D act, GALK inh, PTAP-TSG101 blk, B2AR arrestin ag, FH mod)
c1ccc(CNCc2ccc(CN3CCCNCCNCCCNCC3)cc2)nc1	none (no result: GALC G270D act, GALK inh, PTAP-TSG101 blk, B2AR arrestin ag, FH mod)
COc1cc(O)c2c(c1)/C=C/C[C@H](O)[C@H](O)C(=O)/C=C\C[C@H](C)OC2=O	NTMT1 inh 25µM (no result: GALC G270D act, GALK inh, PTAP-TSG101 blk, B2AR arrestin ag)
CC1(C)CC[C@]2(C(=O)O[C@@H]3O[C@H](CO)[C@@H](O)[C@H](O)[C@H]3O)CC[C@]3(C)C(=CCC4[C@@]5(C)CC[C@H](O[C@@H]6O[C@H](C(=O)O)[C@@H](O)[C@H](O[C@@H]7O[C@H](CO)[C@H](O)[C@H](O)[C@H]7O)[C@H]6O)C(C)(C)C5CC[C@]43C)C2C1 (stereo partly specified)	none (no result: GALC G270D act, GALK inh, PTAP-TSG101 blk, B2AR arrestin ag)
CCN(CC)CCOc1ccc(Cc2ccccc2)cc1	NTMT1 inh 32µM! (no result: GALK inh, PTAP-TSG101 blk, B2AR arrestin ag)
COc1cccc(C2=CC(c3ccccc3F)n3ncc(C(=O)Nc4ccc(F)cc4)c3N2)c1 (stereo unspecified)	NTMT1 inh 22µM
CCn1cc2nc(SCc3cccc(C)c3)n(CCc3ccccc3)c(=O)c2n1	FH mod 40µM
CCc1ccc(-c2nc(CS(=O)CC(=O)NCc3ccc(F)cc3)c(C)o2)cc1 (stereo unspecified)	NTMT1 inh 89µM
C=CC(C)(C)c1[nH]c2ccccc2c1C1=C(O)C(=O)C(c2c[nH]c3c(CC=C(C)C)cccc23)=C(O)C1=O	NTMT1 inh 40µM (no result: GALC G270D act, GALK inh, PTAP-TSG101 blk, B2AR arrestin ag)
